Measured values from PubChem BioAssay (NCI).
About 79,000 compounds went through this panel and 15% of them were active in at least one assay; those are over-represented in the sample as a whole. Unmarked numbers belong to inactive results. Calls of active or inactive are those of the source. Cut-off read from the data, not from the text of the source: active = growth inhibition above about 70%; inactive = the rest.

Assay: NCI Yeast Anticancer Drug Screen. Data for the wt2 strain (AID 169);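 note: 0% = growth of vehicle-treated yeast cultures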
Settings: S. cerevisiae wt2 strain growth inhibition, active compounds read high
Method: Growth inhibition of yeast strains with defined genetic alterations is measured as a screen for potential anti-cancer activity. Selected strains with alterations in DNA damage repair or cell cycle control were exposed to compounds and growth inhibition was measured relative to vehicle treated controls. The strain used in this assay is wt2

**Q.** With O=C(NCCCNCCCNC(=O)c1cc(-c2ccccc2)nc2ccccc12)c1cc(-c2ccccc2)nc2ccccc12 as the molecule, how does the growth inhibition (at 1.2 µM) read?
**A.** -3%

**Q.** What about the growth inhibition (at 3.7 µM) of the same molecule?
**A.** -4%

**Q.** What about the growth inhibition (at 11.0 µM) of the same molecule?
**A.** -4%

**Q.** What about the growth inhibition (at 33.0 µM) of the same molecule?
**A.** 1%

**Q.** And the growth inhibition (at 100.0 µM)?
**A.** 11%

**Q.** Which growth inhibition (at 1.2 µM) does the source give for CCCCc1cc(O)ccc1O here?
**A.** 0%

**Q.** And the growth inhibition (at 3.7 µM)?
**A.** -1%

**Q.** What about the growth inhibition (at 11.0 µM) of the same molecule?
**A.** 1%

**Q.** And the growth inhibition (at 33.0 µM)?
**A.** 3%

**Q.** What about the growth inhibition (at 100.0 µM) of the same molecule?
**A.** 6%

**Q.** For Cc1ccc(C2C(Cl)C(=O)N2n2cnc3ccccc3c2=O)cc1 (stereo not given), which growth inhibition (at 1.2 µM) is on record?
**A.** -15%

**Q.** What about the growth inhibition (at 3.7 µM) of the same molecule?
**A.** -19%

**Q.** What about the growth inhibition (at 11.0 µM) of the same molecule?
**A.** -18%

**Q.** What about the growth inhibition (at 33.0 µM) of the same molecule?
**A.** -23%

**Q.** What about the growth inhibition (at 100.0 µM) of the same molecule?
**A.** -8%

**Q.** Which results are given for CC(C)C1=CCC2C(=C1)CCC1C(C)(C(=O)O)CCCC21C (stereo not given) (tested in a mixture with another compound)?
**A.** growth inhibition (at 1.2 µM): -60%; growth inhibition (at 3.7 µM): -40%; growth inhibition (at 11.0 µM): -56%; growth inhibition (at 33.0 µM): 63%; growth inhibition (at 100.0 µM): 93% (active)

**Q.** For O=C(N=Nc1ccccc1Cl)NNc1ccccc1Cl, which growth inhibition (at 1.2 µM) is on record?
**A.** 0%

**Q.** And the growth inhibition (at 3.7 µM)?
**A.** 0%

**Q.** And the growth inhibition (at 11.0 µM)?
**A.** 3%

**Q.** And the growth inhibition (at 33.0 µM)?
**A.** 7%

**Q.** And the growth inhibition (at 100.0 µM)?
**A.** 8%

**Q.** Which results are given for Cc1cc(O)cc(O)c1N=Nc1ccc([N+](=O)[O-])cc1?
**A.** growth inhibition (at 1.2 µM): 5%; growth inhibition (at 3.7 µM): 11%; growth inhibition (at 11.0 µM): -4%; growth inhibition (at 33.0 µM): 26%; growth inhibition (at 100.0 µM): 45%

**Q.** What does the source list for O=C1C(=O)c2ccccc2C=C1[N+](=O)[O-]?
**A.** growth inhibition (at 1.2 µM): 2%; growth inhibition (at 3.7 µM): 6%; growth inhibition (at 11.0 µM): 11%; growth inhibition (at 33.0 µM): 28%; growth inhibition (at 100.0 µM): 75% (active)

**Q.** Which results are given for COc1cccc2nc3ccccc3nc12?
**A.** growth inhibition (at 1.2 µM): -2%; growth inhibition (at 3.7 µM): -1%; growth inhibition (at 11.0 µM): 8%; growth inhibition (at 33.0 µM): 50%; growth inhibition (at 100.0 µM): 96% (active)
